Only some compounds are listed: those with a hit (about 1.5% of all), similar ones and a draw of the others.
CRFBP-R2 agonist – agonists of human CRF-binding protein/CRF-R2 receptor complex; HEK293 CRF-R2/CRF-BP, calcium dye fluorescence (FLIPR); percent of saturating CRF peptide response; activation, % at 13.2 µM; AID 588473; actives 0.46% (n = 350,000);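 active = activation of at least 50%, plus an integration ratio under a set limit after plate pattern correction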;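 also: plate controls were neutral control wells without compound for no effect and CRF at EC100 for full effect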
IDE cell activ – activators of human insulin-degrading enzyme in cells; P14735; HEK cells, FAbeta-B cleavage, fluorescence polarization; 0% vehicle, 100% cell-free pure enzyme wells; activation, % at 5.96 µM; actives 0.073% (n = 340,000);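 active = activation above the mean of all tested compounds plus 3 SD, set per screening campaign, cut at about 17% in these data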
Cardiac RTF inh – cardiac RTF calcium desensitization; IANBD-labeled cardiac RTF, Ca2+ fluorescence; actives 0.12% (n = 340,000); P19429+P45379; inhibition, % at 7.15 µM;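 active = inhibition above the mean inhibition of all tested compounds plus 3 SD, cut at about 17% in these data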;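 also: assay run at fixed EC70 calcium of 1.6 mM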
IDE inh – cellular human IDE inhibition | P14735 | HEK cells, FAbetaB cleavage, fluorescence polarization | inhibition, % at 5.59 µM | actives 0.41% (n = 320,000) | AID 434962;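 active = percent inhibition above the average of all tested compounds plus 3 SD, set per screening campaign, cut at about 16% in these data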;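 also: IDE supplied by intact live HEK cells; FP after avidin binding of uncleaved biotin substrate so inhibition keeps polarization high; 0% = DMSO wells and 100% = 60 µM reference IDE inhibitor Ii1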
TPT1 inhibitor – inhibitors of Candida albicans tRNA 2'-phosphotransferase TPT1; recombinant caTPT1, FP RNA substrate dephosphorylation; inhibition, % at 5 µM; actives 0.81% (n = 300,000); AID 1962;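 active = inhibition above the mean of all tested compounds plus 3 SD, set per screening campaign, cut at about 24% in these data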;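 also: plate controls were DMSO alone for no effect and ferristatin control at 100 nM for full effect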
RTF Ca sens act – increases calcium sensitivity of human cardiac regulated thin filaments; actives 0.24% (n = 340,000); AID 493008; activation, % at 7.2 µM; IANBD-labeled TnC RTF fluorescence at EC20 calcium; 0% EC20 calcium, 100% full calcium;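 active = activation above the mean over all tested compounds plus 3 SD, cut at about 30% in these data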;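 also: rise in fluorescence read as greater calcium sensitivity of cardiac thin filaments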
TPT1 inh confirm – TPT1 (C. albicans) inhibition, confirmation; shares compounds with TPT1 inhibitor; inhibition, % at 5 µM; recombinant caTPT1, fluorescence polarization, RNase T1 coupled; actives 74% (n = 2,400);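 active = inhibition above the primary screen limit, the mean inhibition of all tested compounds plus 3 SD, cut at about 25% in these data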
RNase T1 counter – counter-screen for TPT1 inhibitors: inhibitors of Aspergillus oryzae RNase T1; RNase T1 cleavage, fluorescence polarization, 1536-well; inhibition, % at 5 µM; AID 2153; shares compounds with TPT1 inhibitor; actives 83% (n = 2,400);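 active = inhibition above the solvent-only control well mean plus 3 SD, limit set per screening run, cut at about 23% in these data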;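 also: plate controls were DMSO wells with enzyme for no effect and wells without RNase T1 for full effect; inhibitors block cleavage so intact labeled substrate keeps polarization high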
An asterisk follows results filed as active.

Screening CCC(C)[C@H](NC(=O)[C@H](Cc1ccccc1)n1c(=O)[nH]c2ccccc2c1=O)C(=O)N1CCC[C@@H]1C(=O)O (stereo not given in full) returned CRFBP-R2 agonist -1, IDE cell activ 4, Cardiac RTF inh -13, IDE inh 0, TPT1 inhibitor -6 and RTF Ca sens act 13.
CC(NC(=O)c1ccccc1SCC(=O)N1CCCC1)c1ccc(F)cc1 (stereo not given) was read as CRFBP-R2 agonist -1, IDE cell activ 3, Cardiac RTF inh 2, IDE inh 1, TPT1 inhibitor 0 and RTF Ca sens act -5.
`COc1ccc(OCC(=O)OC2CCCN(C)C2)cc1` (stereo not given) gave CRFBP-R2 agonist 0, IDE cell activ 12, Cardiac RTF inh -13, IDE inh 9, TPT1 inhibitor -2 and RTF Ca sens act -1.
For O=C(CCl)Nc1cccc(S(=O)(=O)NC2=NCCC2)c1 the results were CRFBP-R2 agonist -1, IDE cell activ 4, Cardiac RTF inh -1, IDE inh -2, TPT1 inhibitor 1 and RTF Ca sens act -4.
Screening O=C(CN1C(=O)/C(=C/c2ccco2)SC1=S)Nc1ccc(C(=O)O)c(O)c1 returned CRFBP-R2 agonist 0, IDE cell activ -5, Cardiac RTF inh 7, IDE inh 3, TPT1 inhibitor 28*, RTF Ca sens act -8, TPT1 inh confirm 9 and RNase T1 counter 18.
`CC(C)n1cc(/C=N/Nc2ccc(C(=O)O)cc2)c2ccccc21` gave CRFBP-R2 agonist -5, IDE cell activ 5, Cardiac RTF inh -8, IDE inh 2, TPT1 inhibitor 4 and RTF Ca sens act 0.
`O=C(COc1ccccc1)c1cn(CC(=O)N2CCOCC2)c2ccccc12` gave CRFBP-R2 agonist 37, IDE cell activ -5, Cardiac RTF inh -74, IDE inh 4, TPT1 inhibitor 27*, RTF Ca sens act 6, TPT1 inh confirm 26* and RNase T1 counter 37*.
O=C(c1cccc(S(=O)(=O)N2CCN(c3ccc(F)cc3)CC2)c1)N1CCCC(C(F)(F)F)C1 (stereo not given) was read as CRFBP-R2 agonist 0, IDE cell activ 0, Cardiac RTF inh -8, IDE inh -4, TPT1 inhibitor -5 and RTF Ca sens act 9.
Screening COc1ccc(-n2c(N)c(C(=O)NCc3ccco3)c3nc4ccccc4nc32)c(OC)c1 returned CRFBP-R2 agonist 0, IDE cell activ 4, Cardiac RTF inh 3, IDE inh 1, TPT1 inhibitor 39*, RTF Ca sens act -2, TPT1 inh confirm 10 and RNase T1 counter 17.
COC(=O)c1sc(N2C(=O)C(O)=C(C(=O)c3ccc(C)o3)C2c2ccco2)nc1C (stereo not given) was read as CRFBP-R2 agonist 1, IDE cell activ 1, Cardiac RTF inh -7, IDE inh 2, TPT1 inhibitor 8 and RTF Ca sens act -2.
For Cn1c2ccccc2c(=O)c2c(=O)n(Cc3ccco3)c(-c3ccc(C(C)(C)C)cc3)nc21 the results were IDE inh 2 and TPT1 inhibitor 1.
`Cc1cc(N2CCCC2)ccc1/C=C1/C(=O)N(C)C(=S)N1C` gave CRFBP-R2 agonist 5, IDE cell activ -63, Cardiac RTF inh -2, IDE inh 31*, TPT1 inhibitor 73*, RTF Ca sens act 10, TPT1 inh confirm 67* and RNase T1 counter 76*.
`COC(=O)c1ccc(OS(=O)(=O)N(C)C)cc1` gave CRFBP-R2 agonist 1, IDE cell activ -1, Cardiac RTF inh -15, IDE inh -6, TPT1 inhibitor -1 and RTF Ca sens act -2.
`Cc1ccc(CC(=O)CCc2ccccc2)cc1` gave CRFBP-R2 agonist 0, IDE cell activ 1, Cardiac RTF inh 1, IDE inh -3, TPT1 inhibitor 34*, RTF Ca sens act -9, TPT1 inh confirm 5 and RNase T1 counter 5.
`CCC(Cc1c(I)cc(I)c(N)c1I)C(=O)O` (stereo not given) gave CRFBP-R2 agonist -2, IDE cell activ -2, Cardiac RTF inh 9, IDE inh -1, TPT1 inhibitor -2 and RTF Ca sens act 11.
Screening CCOC(=O)CNC(=O)c1ccc(OCC(F)(F)F)cc1 returned CRFBP-R2 agonist -1, IDE cell activ 5, Cardiac RTF inh -1, IDE inh 4, TPT1 inhibitor 0 and RTF Ca sens act -2.
Screening COc1cc(C)ccc1OCCOCCOc1cccc2ccc(C)nc12 returned CRFBP-R2 agonist -2, IDE cell activ 5, Cardiac RTF inh 0, IDE inh 8, TPT1 inhibitor -2 and RTF Ca sens act 1.
CCOc1cc(/C=C2\CCCC(C(=O)C(F)(F)F)=C2O)ccc1O was read as CRFBP-R2 agonist 6, IDE cell activ -5, Cardiac RTF inh -36, IDE inh 2, TPT1 inhibitor 36*, RTF Ca sens act 1, TPT1 inh confirm 44* and RNase T1 counter 58*.
For CN(C)c1ccc(/C=C/C=C2/SC(=S)N(c3ccccc3)C2=O)cc1 the results were CRFBP-R2 agonist 0, IDE cell activ -4, Cardiac RTF inh -20, IDE inh 11, TPT1 inhibitor 104*, RTF Ca sens act -1, TPT1 inh confirm 71* and RNase T1 counter 81*.
Screening CN1C[C@@H]2[C@@H]3C(=O)N(C)C(=O)[C@@H]3[C@](Cc3ccccc3)(C1=O)N2C(=O)c1ccc(Cl)cc1 returned CRFBP-R2 agonist 4, IDE cell activ 3, Cardiac RTF inh 0 and RTF Ca sens act -1.
Screening O=C1CC(=O)N(CCNc2ncc(C(F)(F)F)cc2Cl)C(=O)N1 returned CRFBP-R2 agonist 6, IDE cell activ 0, Cardiac RTF inh -13, IDE inh -1, TPT1 inhibitor 38*, RTF Ca sens act -2, TPT1 inh confirm 23 and RNase T1 counter 39*.
`COc1ccc(-n2c(O)c(/C=N/NS(=O)(=O)c3cccc([N+](=O)[O-])c3)c3ccccc3c2=O)cc1OC` gave CRFBP-R2 agonist 2, IDE cell activ -13, Cardiac RTF inh -43, IDE inh 7, TPT1 inhibitor 70*, RTF Ca sens act 33*, TPT1 inh confirm 115* and RNase T1 counter 118*.
For Cc1cccc(NS(=O)(=O)c2cccc(C(=O)NCC(c3ccc(F)cc3)N3CCOCC3)c2)c1 (stereo not given) the results were CRFBP-R2 agonist -1, IDE cell activ 5, Cardiac RTF inh -2 and RTF Ca sens act -6.
Screening O=[N+]([O-])c1ccc(Nc2ccccc2)c2nonc12 returned CRFBP-R2 agonist 13, IDE cell activ -3, Cardiac RTF inh 2, IDE inh -2, TPT1 inhibitor 25*, RTF Ca sens act -6, TPT1 inh confirm 35* and RNase T1 counter 50*.
Screening CCC1C/C(=C/c2ccco2)C(=O)/C(=C/c2ccco2)C1 (stereo not given) returned IDE inh -5, TPT1 inhibitor 68*, TPT1 inh confirm 75* and RNase T1 counter 80*.

Assay outcomes from PubChem BioAssay.
